Values joined by “and” are separate entries in the source; they are usually repeats but may differ in a detail not shown here. Equal entries are not always repeated. Out of some 5,500 compounds screened, about 2,000 (36%) were called active. Not shown: some 18% with an inconclusive outcome. No stated cut-off is given here; in the data, active means normalized growth mostly below about 0.91 (no sharp cut-off); inconclusive means no clear call, values can overlap the other calls; inactive means mostly above about 0.92. The list shows a part of the results.
Assay: chemical genetic growth profiling, strain panel (AID 1159580);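 further: tested at 20 µM; growth read once vehicle control cultures reached saturation at 30 °C; 1 = growth at the plate median or of vehicle wells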
Conditions: S. cerevisiae deletion strains, growth OD

Measured: normalized growth

CCCc1nn(C)c2c(=O)[nH]c(-c3cc(S(=O)(=O)N4CCN(C)CC4)ccc3OCC)nc12
inactive: locus YAL013W, strain DEP1, stronger effect = lower value 1.02 | locus YAL021C, strain ccr4, stronger effect = lower value 0.991 | locus YAL026C, strain drs2, stronger effect = lower value 0.988 | locus YAL030W, strain snc1, stronger effect = lower value 0.997 | locus YBL061C, strain skt5, stronger effect = lower value 0.989 | locus YBR009C, strain hhf1, stronger effect = lower value 1 | locus YBR021W, strain FUR4, stronger effect = lower value 1.05 | locus YBR023C, strain chs3, stronger effect = lower value 0.988 | locus YBR171W, strain sec66, stronger effect = lower value 0.99 | locus YBR229C, strain ROT2, stronger effect = lower value 1.02 | locus YBR231C, strain swc5, stronger effect = lower value 0.988 | locus YBR279W, strain paf1, stronger effect = lower value 0.985 | locus YCL011C, strain gbp2, stronger effect = lower value 0.987 | locus YCL016C, strain dcc1, stronger effect = lower value 0.994 | locus YCL029C, strain bik1, stronger effect = lower value 0.993 | locus YCL061C, strain MRC1, stronger effect = lower value 0.981 | locus YCL069W, strain vba3, stronger effect = lower value 0.992 | locus YCR088W, strain abp1, stronger effect = lower value 0.983 | locus YDL005C, strain med2, stronger effect = lower value 0.987 | locus YDL035C, strain GPR1, stronger effect = lower value 1.03 | locus YDL040C, strain nat1, stronger effect = lower value 0.991 | locus YDL074C, strain BRE1, stronger effect = lower value 1.07 | locus YDL101C, strain DUN1, stronger effect = lower value 1.02 | locus YDL134C, strain PPH21, stronger effect = lower value 1.03 | locus YDL185W, strain tfp1, stronger effect = lower value 1 | locus YDL192W, strain arf1, stronger effect = lower value 0.989 | locus YDR001C, strain nth1, stronger effect = lower value 0.989 | locus YDR069C, strain doa4, stronger effect = lower value 0.991 | locus YDR101C, strain arx1, stronger effect = lower value 0.991 | locus YDR137W, strain rgp1, stronger effect = lower value 0.986 | locus YDR150W, strain NUM1, stronger effect = lower value 1.02 | locus YDR159W, strain sac3, stronger effect = lower value 1 | locus YDR162C, strain NBP2, stronger effect = lower value 1.01 | locus YDR195W, strain ref2 0.978 | locus YDR297W, strain sur2, stronger effect = lower value 0.991 | locus YDR318W, strain mcm21, stronger effect = lower value 1 | locus YDR334W, strain swr1, stronger effect = lower value 0.989 | locus YDR335W, strain msn5, stronger effect = lower value 0.993 | locus YDR388W, stronger effect = lower value 0.962 | locus YDR392W, strain spt3, stronger effect = lower value 0.989 | locus YDR502C, strain sam2, stronger effect = lower value 0.99 | locus YEL003W, strain gim4, stronger effect = lower value 0.995 | locus YEL037C, strain rad23, stronger effect = lower value 0.992 | locus YEL061C, strain CIN8 (second series), stronger effect = lower value 0.988 | locus YEL061C, strain CIN8, stronger effect = lower value 1.02 | locus YER015W, strain faa2, stronger effect = lower value 0.994 | locus YER016W, strain bim1, stronger effect = lower value 0.988 | locus YER110C, stronger effect = lower value 0.974 | locus YER111C, strain swi4, stronger effect = lower value 0.989 | locus YER155C, strain BEM2 (second series), stronger effect = lower value 0.987 | locus YER155C, strain BEM2, stronger effect = lower value 1.01 | locus YER167W, strain BCK2, stronger effect = lower value 1.03 | locus YFR010W, strain ubp6, stronger effect = lower value 0.98 | locus YGL078C, strain dbp3, stronger effect = lower value 0.985 | locus YGL086W, strain mad1, stronger effect = lower value 0.992 | locus YGL167C, strain pmr1, stronger effect = lower value 1 | locus YGL173C, strain kem1, stronger effect = lower value 0.983 | locus YGL227W, strain vid30, stronger effect = lower value 0.988 | locus YGL240W, strain doc1, stronger effect = lower value 1 | locus YGL248W, strain PDE1, stronger effect = lower value 1.02 | locus YGL253W, strain hxk2, stronger effect = lower value 0.995 | locus YGR078C, strain PAC10, stronger effect = lower value 1.04 | locus YGR135W, strain pre9, stronger effect = lower value 0.995 | locus YGR229C, strain SMI1, stronger effect = lower value 1.03 | locus YGR252W, strain gcn5, stronger effect = lower value 0.953 | locus YHR013C, strain ard1, stronger effect = lower value 0.956 | locus YHR027C, strain rpn1, stronger effect = lower value 0.992 | locus YHR030C, strain SLT2, stronger effect = lower value 1.02 and 1.03 | locus YHR079C, strain IRE1 (second series), stronger effect = lower value 0.991 | locus YHR079C, strain IRE1, stronger effect = lower value 1.05 | locus YHR094C, strain hxt1, stronger effect = lower value 0.995 | locus YHR129C, strain ARP1, stronger effect = lower value 1.02 | locus YHR142W, strain chs7, stronger effect = lower value 0.99 | locus YHR200W, strain rpn10, stronger effect = lower value 1 | locus YIL066C, strain RNR3, stronger effect = lower value 1.03 | locus YIL073C, strain SPO22, stronger effect = lower value 1.06 | locus YIL125W, strain kgd1, stronger effect = lower value 0.994 | locus YIR030C, strain dcg1, stronger effect = lower value 0.997 | locus YJL092W, strain hpr5, stronger effect = lower value 0.99 | locus YJL095W, strain BCK1 (second series), stronger effect = lower value 0.986 | locus YJL095W, strain BCK1, stronger effect = lower value 1.04 and 1.01 | locus YJL115W, strain asf1, stronger effect = lower value 0.993 | locus YJL129C, strain trk1, stronger effect = lower value 0.995 | locus YJL134W, strain LCB3, stronger effect = lower value 1.01 | locus YJL154C, strain vps35, stronger effect = lower value 0.988 | locus YJL164C, strain tpk1, stronger effect = lower value 0.999 | locus YJL166W, strain qcr8, stronger effect = lower value 0.991 | locus YJL168C, strain set2, stronger effect = lower value 0.995 | locus YJL187C, strain SWE1 (second series), stronger effect = lower value 1.02 | locus YJL187C, strain SWE1, stronger effect = lower value 0.991 | locus YJR043C, strain POL32, stronger effect = lower value 1.04 | locus YJR066W, strain TOR1, stronger effect = lower value 0.981
